Assay results: PubChem BioAssay AID1159580 (chemical genetic matrix, 2015)
The campaign covered roughly 5,500 compounds. About 2,000 (36%) were called active. Inconclusive results (about 18%) are left out. No stated cut-off is given here; in the data, active means normalized growth mostly below about 0.91 (no sharp cut-off); inconclusive means no clear call, values can overlap the other calls; inactive means mostly above about 0.92. This is one part of the list.

Assay: chemical genetic growth profiling, strain panel (AID 1159580);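 further: tested at 20 µM; growth read once vehicle control cultures reached saturation at 30 °C; 1 = growth at the plate median or of vehicle wells; lower values mean less growth of the strain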
Details: S. cerevisiae deletion strains, growth OD
[1] = locus YGR078C, strain PAC10, hits give low values
[2] = locus YPL241C, strain CIN2, hits give low values

Measured: normalized growth

CCC(CCC(C)C1CCC2C3CC=C4C[C@@H](OC(C)=O)CC[C@]4(C)C3CC[C@]12C)C(C)C (stereo not given in full)
inactive: locus YBR021W, strain FUR4, hits give low values 0.996 | locus YBR229C, strain ROT2, hits give low values 0.99 | locus YCL029C, strain bik1, hits give low values 0.996 | locus YDL035C, strain GPR1, hits give low values 1.04 | locus YDL074C, strain BRE1, hits give low values 1.07 | locus YDL101C, strain DUN1, hits give low values 0.979 | locus YDL134C, strain PPH21, hits give low values 1.01 | locus YDL185W, strain tfp1, hits give low values 0.974 | locus YDL192W, strain arf1, hits give low values 1 | locus YDR101C, strain arx1, hits give low values 1.02 | locus YDR162C, strain NBP2, hits give low values 1 | locus YDR318W, strain mcm21, hits give low values 0.976 | locus YDR388W, hits give low values 0.963 | locus YDR502C, strain sam2, hits give low values 0.968 | locus YEL061C, strain CIN8, hits give low values 1 | locus YER110C, hits give low values 0.968 | locus YER155C, strain BEM2, hits give low values 0.981 | locus YER167W, strain BCK2, hits give low values 1.01 | locus YGL078C, strain dbp3, hits give low values 0.964 | locus YGL086W, strain mad1, hits give low values 0.992 | locus YGL248W, strain PDE1, hits give low values 0.982 | [1] 0.989 | locus YGR135W, strain pre9, hits give low values 0.945 | locus YGR252W, strain gcn5, hits give low values 0.941 | locus YHR030C, strain SLT2, hits give low values 0.991 | locus YHR079C, strain IRE1 (second series), hits give low values 0.977 | locus YHR094C, strain hxt1, hits give low values 0.976 | locus YHR129C, strain ARP1, hits give low values 0.998 | locus YHR200W, strain rpn10, hits give low values 0.975 | locus YIL066C, strain RNR3, hits give low values 1.02 | locus YIL073C, strain SPO22, hits give low values 1.01 | locus YIL125W, strain kgd1, hits give low values 0.987 | locus YIR030C, strain dcg1, hits give low values 0.968 | locus YJL095W, strain BCK1, hits give low values 0.991 | locus YJL134W, strain LCB3, hits give low values 0.991 | locus YJL168C, strain set2, hits give low values 0.96 | locus YJL187C, strain SWE1 (second series), hits give low values 0.979 | locus YJR043C, strain POL32, hits give low values 1.05 | locus YKL009W, strain mrt4, hits give low values 1.03 | locus YKL068W, hits give low values 0.987 | locus YKL085W, strain MDH1 (second series), hits give low values 0.989 | locus YKL085W, strain MDH1, hits give low values 0.989 | locus YKL190W, strain CNB1, hits give low values 1 | locus YKR001C, strain vps1, hits give low values 0.995 | locus YLR039C, strain RIC1, hits give low values 1.07 | locus YLR058C, strain SHM2, hits give low values 1 | locus YLR102C, strain apc9, hits give low values 0.978 | locus YLR262C, strain YPT6, hits give low values 1.08 | locus YLR268W, strain sec22, hits give low values 1.02 | locus YLR330W, strain CHS5, hits give low values 0.993 | locus YLR342W, strain FKS1 (second series), hits give low values 1.09 | locus YLR371W, strain rom2, hits give low values 0.993 | locus YLR418C, strain cdc73, hits give low values 0.959 | locus YML016C, strain PPZ1, hits give low values 1.01 | locus YML032C, strain rad52, hits give low values 1.01 | locus YML124C, strain tub3, hits give low values 0.98 | locus YMR078C, strain ctf18, hits give low values 0.962 | locus YMR223W, strain ubp8, hits give low values 0.992 | locus YMR307W, strain GAS1, hits give low values 1.06 | locus YNL067W, strain RPL9B, hits give low values 0.974 | locus YNL128W, strain TEP1, hits give low values 1.01 | locus YNL233W, strain BNI4, hits give low values 0.98 | locus YNL250W, strain rad50, hits give low values 0.947 | locus YNL271C, strain bni1, hits give low values 0.957 | locus YNL298W, strain CLA4, hits give low values 0.997 | locus YNL307C, strain MCK1, hits give low values 0.975 | locus YNR052C, strain pop2, hits give low values 0.961 | locus YOL006C, strain TOP1, hits give low values 1.2 | locus YOL012C, strain htz1 1.41 | locus YOL147C, strain pex11, hits give low values 0.989 | locus YOR061W, strain CKA2, hits give low values 1.01 | locus YOR069W, strain VPS5, hits give low values 0.99 | locus YOR136W, strain idh2, hits give low values 0.975 | locus YOR144C, strain elg1, hits give low values 0.97 | locus YOR184W, strain ser1, hits give low values 1.04 | locus YOR316C, strain cot1, hits give low values 0.978 | locus YPL055C, strain LGE1, hits give low values 1.03 | [2] 0.984 | locus YPR119W, strain clb2, hits give low values 0.971 | locus YPR141C, strain kar3, hits give low values 0.975 | locus YPR163C, strain tif3, hits give low values 0.982 | locus YPR167C, strain met16, hits give low values 0.967 | strain wtn01, hits give low values 1.01

C=CCN1CC[C@]23c4c5ccc(O)c4O[C@H]2/C(=N\NC(=O)c2ccccc2)CC[C@@]3(O)[C@H]1C5
inactive: locus YAL013W, strain DEP1, hits give low values 0.989 | locus YAL040C, strain CLN3, hits give low values 1.06 | locus YCL061C, strain MRC1 (second series), hits give low values 0.987 | locus YDR363W, strain ESC2, hits give low values 0.998 | locus YER002W, strain NOP16, hits give low values 1.03 | [1] 0.985 | locus YNL153C, strain GIM3, hits give low values 0.983 | locus YNL175C, strain NOP13, hits give low values 0.993 | locus YNL197C, strain WHI3, hits give low values 0.996 | locus YNL224C, strain SQS1, hits give low values 1 | locus YOR083W, strain WHI5 (second series), hits give low values 0.991 | [2] 0.996
